# Hits are enriched below; roughly 2.8% of the tested compounds scored in any of these assays.
# GPR32 ag: qHTS for Agonists of Human Resolvin D1 Receptor DRV1 | CHO-K1 GPR32 beta-arrestin PathHunter luminescence, 90 min; zero percent set by DMSO-only wells | activation, % at 76.9 µM | 2.5% of 48,000 active | AID 1346428, 2018;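 active = activation of at least 60% and not above a set upper limit, about 1 call in 100 departs from these limits; inconclusive = activation of 40% to 60%, or above that upper limit; inactive = activation under 40%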
#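 Luminescent readout of beta-Gal complementation quantifies ligand-induced beta-arrestin association with GPR32 in CHO-K1 cells; 90 min compound incubation at 37 °C, detection 1 h at room temperature.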
# GALC G270D act: A Novel Cell-Based Assay to Identify Small Molecules for B -Galactocerebrosidase | P54803 | 0.1% of 45,000 active | 145M-Twi-hGALC-G270D cells (Twitcher mouse brain line with human GALC G270D), HMU-beta-Gal fluorescence, 48 h | Potency, µM (titrated, usually from 57.5 µM), actives largely listed as activators; also: nearly all actives have a fitted effect of over 65% in size
#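 Fluorogenic HMU-b-Gal hydrolysis (0.1 mM final, pH 5.2 citrate-phosphate with 1 mg/mL sodium taurocholate; carbonate stop buffer) measures mutant GALC activity after compound treatment of live 145M-Twi Twitcher brain cells stably carrying human GALC-G270D, with wild-type GALC line alongside; activation sought.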
# B2AR arrestin ag: qHTS assay of beta-arrestin-biased ligands of beta2-adrenergic receptor: NCGC Sytravon Library Screen. Potency, µM (series often up to 46.1 µM), hits mostly activators. AID 1347077, 2019. 44,000 tested, under 10 active. HTLA Tango cells, beta-arrestin recruitment, luciferase luminescence, 18 h
#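 Luminescence read-out: arrestin recruitment to recombinant beta2-AR releases tTA, inducing luciferase. Cells exposed 18 hr at 37 degrees C to up to 46 microM compound; %Activity from corrected signal, concentration-response curves classified by r2, magnitude and efficacy.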
# FH mod: Identification of activators of human fumarate hydratase by quantitative high-throughput screening; Fumarate hydratase, mitochondrial (Homo sapiens), P07954; FH coupled MDH/diaphorase resazurin fluorescence, 15 min; Potency, µM (doses to about 79.9 µM), hits mostly inhibitors; 0.22% of 54,000 active; also: the screen sought activators but most active calls are inhibition curves; nearly all actives have a fitted effect of over 45% in size
# Target sequence (P07954 whole entry, looked up): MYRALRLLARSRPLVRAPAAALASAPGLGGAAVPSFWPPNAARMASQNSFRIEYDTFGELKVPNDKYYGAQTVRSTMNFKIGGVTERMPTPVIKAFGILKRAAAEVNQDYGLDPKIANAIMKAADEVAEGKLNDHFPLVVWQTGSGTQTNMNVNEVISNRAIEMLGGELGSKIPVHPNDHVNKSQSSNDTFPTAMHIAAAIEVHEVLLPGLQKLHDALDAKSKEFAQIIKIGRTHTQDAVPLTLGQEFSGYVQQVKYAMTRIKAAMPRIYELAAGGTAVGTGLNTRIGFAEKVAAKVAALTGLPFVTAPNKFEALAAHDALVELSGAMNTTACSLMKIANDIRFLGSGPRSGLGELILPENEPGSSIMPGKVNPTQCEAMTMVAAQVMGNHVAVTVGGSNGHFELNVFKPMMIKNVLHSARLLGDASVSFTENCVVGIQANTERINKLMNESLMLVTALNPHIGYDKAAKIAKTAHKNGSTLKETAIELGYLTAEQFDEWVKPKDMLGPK
# Numbers stand for hits; 0 = inactive; ? = inconclusive; - = no result shown. Unless noted, calls follow the shape of the dose curve; as a rule, active = well fitted curve in the direction sought with a large enough effect; inconclusive = small, poorly fitted or top-dose-only effect, or another doubt; inactive = no such curve, though single readings can be large; an effect the other way counts as inactive or inconclusive.
SMILES,GPR32 ag,GALC G270D act,B2AR arrestin ag,FH mod
Cc1ccc2ccc3cc(C(=O)Nc4ccc(C)c(F)c4)nc3c2[nH]1,60,0,0,0
N#Cc1c(-n2ncnc2-c2ccc(F)cc2)sc2c1CCCCC2,69,0,0,0
C=C1C(O)CC2C(C(=O)O)=COC(O[C@@H]3O[C@H](COC(=O)/C=C/c4ccc(O)cc4)[C@@H](O)[C@H](O)[C@H]3O)C12 (stereo partly drawn),-,-,-,0
Cc1cc(C)cc(N(CC(=O)Nc2ccc(C(F)(F)F)cc2)S(=O)(=O)c2c(C)[nH]c(=O)[nH]c2=O)c1,112,0,0,0
Cc1ccc(NC(=O)Cn2c(=O)oc3cc(S(=O)(=O)N4CCCCC4)ccc32)c(Cl)c1,111,0,0,0
CCCCC(CC)CNC(=O)CCCc1nnc2n(CCC)c(=O)c3sccc3n12 (stereo not drawn),80,0,0,0
CC(=O)N1CCc2cc(S(=O)(=O)NC(Cc3ccccc3)C(=O)Nc3cc(C)cc(C)c3)ccc21 (stereo not drawn),0,0,0,0
CC(=O)c1ccc(NS(=O)(=O)c2ccc3[nH]c4c(c3c2)CCCCCC4)cc1,73,0,0,?
CC(C)=C[C@@H]1[C@H](CO[C@@H]2O[C@H](CO)[C@@H](O)[C@H](O)[C@H]2O)C1(C)C,-,-,-,0
CC1CCN(S(=O)(=O)c2nnc(NC(=O)c3cccc(Cl)c3)s2)CC1,69,0,0,0
O=C(O)c1ccc(S(=O)(=O)N(Cc2ccc(OC(F)(F)F)cc2)c2ncc(C(F)(F)F)cc2Cl)cc1,-,-,-,0
CC[C@H](CO)Nc1nc(NCc2ccc(-c3ccccn3)cc2)c2ncn(C(C)C)c2n1,-,-,-,0
Cc1cccc(NC(=O)Cn2c(=O)oc3cc(S(=O)(=O)NC4CCCC4)ccc32)c1,0,0,0,0
O=C(O)C1(c2ccc(-c3ccc(Cl)c(Cl)c3)c(F)c2)CC1,-,-,-,0
CCCc1[nH]nc2c1C(c1cc(Cl)cc(Cl)c1O)C(C#N)=C(N)O2 (stereo not drawn),-,-,-,0
N#Cc1c(-n2ncnc2-c2cccc(Br)c2)sc2c1CCCCC2,0,0,0,0
O=C(CSc1ncc(S(=O)(=O)c2ccc(Cl)cc2)c(=O)[nH]1)Nc1cccc(C(F)(F)F)c1,113,0,0,0
COc1cc(Cc2cnc(N)nc2N)c(C(C)C)cc1OC,-,-,-,0
COc1cc(OC)c(C(=O)NCc2nc(-c3ccccc3)no2)cc1OC,71,0,0,0
CCc1cc(CC[C@]2(C3CCCC3)CC(O)=C(Cc3nc4nc(C)cc(C)n4n3)C(=O)O2)cc(CC)n1,-,-,-,0
CC(=O)N1CCc2cc(S(=O)(=O)NC(Cc3ccccc3)C(=O)Nc3ccc(Cl)cc3)ccc21 (stereo not drawn),96,0,0,0
Cc1cc(O)c(C(C)C)cc1Cl,86,0,-,0
COc1cc(NC(=O)CN(c2cc(C)cc(C)c2)S(=O)(=O)c2c(C)[nH]c(=O)[nH]c2=O)cc(OC)c1,0,0,0,0
CCOc1ccc(S(=O)(=O)NCCc2csc(-c3ccc(Cl)cc3)n2)cc1,69,0,0,?
C=C[C@@]1(C)C=C2C(=O)C(O)=C3[C@](C)(C(=O)O)CC[C@@H]4C[C@]34[C@]2(O)C(=O)C1,-,-,-,0
SMILES,GPR32 ag,GALC G270D act,B2AR arrestin ag,FH mod
CSc1ccc(CCNC(=O)Cn2ncc3c(=O)oc4ccc(C)cc4c32)cc1,0,0,0,0
CN1CCN(C(=O)c2cnn(-c3cccc(F)c3)c2C2CCN(C(=O)OC(C)(C)C)CC2)CC1,0,0,0,0
Cc1cc(C)cc(N(CC(=O)Nc2ccc(C)cc2Cl)S(=O)(=O)c2c(C)[nH]c(=O)[nH]c2=O)c1,79,0,0,0
COc1ccc(S(=O)(=O)NCCc2csc(-c3ccc(F)cc3)n2)cc1,60,0,0,0
COc1ccc(C(=O)N2CCC(c3nc4ccccc4s3)CC2)cc1Cl,76,0,0,?
COC1CC(=O)C23C(=O)NC(CC(C)C)C2C(C)C(C)=CC3/C=C(\C)CCC1O (stereo not drawn),-,-,-,0
CO[C@H]1/C=C/[C@@](C)(O)/C=C/C(=O)O[C@H](C)[C@@H](C)CC/C=C/1C,-,-,-,0
Cc1cc(-c2cc(O)ccc2Cl)cc2nnc(Nc3ccc(OCCN4CCCC4)cc3)nc12,-,-,-,0
Cc1ccccc1-c1ncnn1-c1sc2c(c1C#N)CCCCC2,106,0,0,0
Cc1ccc(S(=O)(=O)NCCc2csc(-c3cccc(F)c3)n2)cc1,80,0,0,?
CC(C)c1ccc(NC(=O)Cn2c(=O)oc3cc(S(=O)(=O)N4CCCC4)ccc32)cc1,97,0,0,0
Cc1ccc(N(CC(=O)Nc2ccc(C)c(F)c2)S(=O)(=O)c2c(C)n[nH]c2C)cc1,102,0,0,0
O=C(Cn1c(=O)oc2cc(S(=O)(=O)NCc3ccccc3)ccc21)NCc1ccc(F)cc1,111,0,0,0
CCCOc1ccccc1C(=O)N1CCC(c2nc3ccccc3s2)CC1,104,0,0,0
C/C(=C/CO)CC[C@@H]1[C@@]2(C)CCC[C@](C)(C(=O)O)C2CC[C@@]1(C)O (stereo partly drawn),-,-,-,0
COC(=O)C1(C)CCCC2(C)c3ccc(C(C)C)cc3C(O)C(O)C12 (stereo not drawn),-,-,-,0
O=C(Nc1cccc(Cl)c1)C1CCCN(c2ncnc3c2nc2n3CCCCC2)C1 (stereo not drawn),67,0,0,0
Cc1cc(-n2c(C)nc3ccccc3c2=O)ccc1NC(=O)c1ccccc1[N+](=O)[O-],94,0,0,0
CCOc1ccc(NC(=O)Cn2c(=O)oc3cc(S(=O)(=O)N4CCCCCC4)ccc32)cc1,?,0,0,0
O=c1nc(-c2ccccn2)sc2ccccc12,-,-,-,0
CC(C)c1cccc(C(C)C)c1N1C(=O)c2ccc(O)cc2C1=O,-,-,-,0
O=C(Nc1nnc(S(=O)(=O)N2CCCCCC2)s1)c1ccccc1,0,0,0,0
COc1cccc(C(=O)N2CCC(c3nc4ccccc4s3)CC2)c1,95,0,0,0
CCCOc1ccc(C(=O)N2CCC(c3nc4ccccc4s3)CC2)cc1,0,0,0,0
O=C(CCNS(=O)(=O)c1ccc2c(c1)CCN2C(=O)C1CC1)Nc1ccc(F)cc1F,85,0,0,0
COc1ccc(C(=O)NCCc2csc(-c3ccc(Cl)cc3)n2)c(OC)c1,70,0,0,35µM
CCCOC(=O)c1cccc(Nc2nc(CCC)cc(=O)[nH]2)c1,87,-,0,-
O=C(C1CC1)N1CCc2cc(Br)cc(S(=O)(=O)Nc3ccc(C(F)(F)F)cc3)c21,65,0,0,0
Cc1cccc(NC(=O)Cn2c(=O)oc3cc(S(=O)(=O)NCc4ccccc4)ccc32)c1,65,0,0,0
